Tau fibril FP: tau fibrillization inhibition (FP); K18 P301L tau heparin fibrillization, Alexa594 FP, 6 h; Potency, µM (highest dose often 57.7 µM), most hits filed as inhibitors; hit rate 0.39% among 280,000; further: nearly all actives have a fitted effect of over 55% in size
Target sequence (P10636 561-689 P618L limits assumed): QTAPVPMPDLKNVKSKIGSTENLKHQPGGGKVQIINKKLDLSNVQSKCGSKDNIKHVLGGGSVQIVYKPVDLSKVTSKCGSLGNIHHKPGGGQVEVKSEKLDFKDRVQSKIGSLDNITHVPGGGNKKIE
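Recombinant K18 P301L […], labeled with Alexa 594 at 0.24 uM over 15 uM unlabeled; heparin inducer 20 uM final; 37 C, 6 hr; FP endpoint.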
Tau fluor cs: counter-screen for tau fibril formation inhibitors. tau K18 P301L Alexa594 fluorescence, heparin fibrillization. hit rate 0.93% among 280,000. Potency, µM (doses to about 57.7 µM); further: nearly all actives have a fitted effect of over 55% in size
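Human tau K18 P301L (15 uM unlabeled, 0.24 uM Alexa 594-labeled) in 100 mM sodium acetate pH 7 with 20 uM heparin, 6 hr at 37 C. ThT 30 uM added, 1 hr ambient; Alexa 594 FP and total fluorescence read at 555/632 nm.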
NPSR antagonist: antagonists of human neuropeptide S receptor cAMP signaling; Q6W5P4; CHO-NPSR cells, cAMP TR-FRET, antagonist mode; Potency, µM (doses to about 38.3 µM), actives largely listed as inhibitors; hit rate 1% among 220,000; further: nearly all actives have a fitted effect of over 50% in size
Target sequence (Q6W5P4 whole entry, looked up): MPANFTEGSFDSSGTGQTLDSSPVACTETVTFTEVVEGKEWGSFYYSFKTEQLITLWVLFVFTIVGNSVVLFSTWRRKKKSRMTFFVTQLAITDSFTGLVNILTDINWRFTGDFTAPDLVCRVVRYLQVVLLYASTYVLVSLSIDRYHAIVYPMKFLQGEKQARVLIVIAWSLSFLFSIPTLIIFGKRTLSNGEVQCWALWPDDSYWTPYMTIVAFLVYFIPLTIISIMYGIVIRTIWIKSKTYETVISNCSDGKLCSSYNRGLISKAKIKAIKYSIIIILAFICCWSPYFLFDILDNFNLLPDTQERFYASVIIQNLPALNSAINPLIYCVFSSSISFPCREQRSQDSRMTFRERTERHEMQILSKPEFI
Tau fibril ThT: blocks human tau fibril formation measured by thioflavin T; P10636; recombinant tau K18 P301L, heparin-induced fibrillization, ThT fluorescence; Potency, µM (series often up to 57.4 µM), hits mostly inhibitors; hit rate 2.1% among 270,000; further: nearly all actives have a fitted effect of over 55% in size
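Fibril formation assay: tau K18 P301L at 15 uM with trace Alexa 594 label, heparin inducer 20 uM, pH 7 sodium acetate buffer, 37 C for 6 hr; endpoint ThT signal.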
HPGD inh: blocks human HPGD enzyme activity; purified HPGD, NADH fluorescence kinetic, PGE2 substrate; Potency, µM, actives largely listed as inhibitors; hit rate 4.3% among 150,000; AID 894; active means well fitted inhibition curve with a large enough effect, not every such curve was filed as active; inconclusive means small, poorly fitted or top-dose-only effect, or another doubt; inactive means no such curve, though single readings can be large or run the other way
Target sequence (P15428 whole entry, looked up): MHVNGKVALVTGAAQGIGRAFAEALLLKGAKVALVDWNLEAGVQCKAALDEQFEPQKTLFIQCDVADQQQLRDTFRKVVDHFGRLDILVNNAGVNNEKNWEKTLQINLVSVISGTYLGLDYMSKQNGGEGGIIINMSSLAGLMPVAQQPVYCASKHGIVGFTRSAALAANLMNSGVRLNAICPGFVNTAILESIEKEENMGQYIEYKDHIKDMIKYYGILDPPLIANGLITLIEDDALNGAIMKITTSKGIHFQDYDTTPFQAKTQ
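NADH formation kinetics: reaction with 30 uM PGE2 and 1 mM NAD+ (final), 20 nM enzyme, Tris-HCl pH 8 with Tween 20, after 15 min compound preincubation at room temperature. Fluorescence change, last versus first of five reads.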
ALDH1A1 inh: blocks purified human ALDH1A1 activity; AID 1030; hit rate 7.3% among 220,000; Potency, µM (highest dose often 75.3 µM), most hits filed as inhibitors; Purified ALDH1A1, NADH fluorescence, propionaldehyde substrate; P00352; active means well fitted inhibition curve with a large enough effect, not every such curve was filed as active; inconclusive means small, poorly fitted or top-dose-only effect, or another doubt; inactive means no such curve, though single readings can be large or run the other way
A number is an active result; 0 = inactive; ? = inconclusive; - = not tested or not shown; [ ] = another dose, or the depositor's remark. Compounds with a hit are over-represented: about 9.5% of the library has one in this group of screens. Unless noted, the call rests on the fitted dose curve; in most records, active means well fitted curve in the direction sought with a large enough effect; inconclusive means small, poorly fitted or top-dose-only effect, or another doubt; inactive means no such curve, though single readings can be large; an effect the other way counts as inactive or inconclusive.

SMILES | Tau fibril FP | Tau fluor cs | NPSR antagonist | Tau fibril ThT | HPGD inh | ALDH1A1 inh
CCN(CC)S(=O)(=O)c1ccc(S(=O)(=O)Nc2ccc(C(=O)N3CCCC3)cc2)cc1 | 0 | 0 | 0 | 0 | 0 | 0.63µM
COc1cccc(CN(C)C(=O)c2cc(COc3ccc4ncccc4c3)on2)c1 | 0 | 0 | 0 | 0 | - | 0
Oc1ccc(Cl)cc1CNc1ccc(Br)cn1 | ? | ? | 0 | 0 | 14µM | 0
CCOc1cc(/C=C2\NC(=S)N(c3c(C)n(C)n(-c4ccccc4)c3=O)C2=O)ccc1O | 0 | 0 | 0 | 0 | 0 | 0
COc1ccc(CCNc2nc(-c3sc(N)nc3C)cs2)cc1OC | ? | ? | 0 | 14µM | 0 | ?
S=C(Nc1ccccc1)N1CCn2cccc2C1c1cccnc1 (centres undefined) | 0 | 0 | 0 | 0 | 0 | 0
C=CCn1c(-c2ccc(Cl)cc2)c[nH]c1=S | 0 | 0 | 0 | 0 | 11µM | 1.4µM
COc1ccc(COC(=O)N/N=C2/C[C@@H](O)[C@@H](O)[C@@H]3[C@@H]4C(=O)N(C[C@@H]5CCCO5)C(=O)[C@H]4CC[C@@H]23)cc1 | 0[11.6 µM] | 0[11.6 µM] | - | 0[11.5 µM] | - | 0[13.5 µM]
COc1ccc(C(CC(=O)NCc2ccco2)c2ccc(F)cc2)cc1 (centres undefined) | 0 | 0 | 0 | 0 | 16µM | 0
CCc1c2c(nc3cccc(SC)c13)COC2 | 0 | 0 | - | ? | ? | ?
CC(C)C(NC(=O)CSc1ccc(Cl)cc1)C(C)C | 0 | 0 | 0 | 0 | 12.6µM | 0
Cc1ccccc1OCC(=O)Nc1ccc2nc(SCCOc3ccccc3)sc2c1 | 0 | 0 | - | ? | - | -
CCCOc1cc(CN2CCCCC2)cc(C(C)=O)c1 | 0 | 0 | 0 | 0 | 0 | 0
C=CCc1ccc(OCCCN2CCCC(C)C2)c(OC)c1 (centres undefined) | 0 | 0 | 0 | 0 | 0 | 16µM
CC(=O)c1ccc(OCCCC(=O)n2nnc3ccccc32)cc1 | 0 | 0 | 0 | ? | 20µM | 0
COc1ccc(CNS(=O)(=O)c2ccc(OC)cc2)cc1 | 0 | 0 | 0 | 0 | 0 | 0
CC(CNS(=O)(=O)c1ccc2c(c1)CC(=O)N2C)c1ccccc1 (centres undefined) | 0 | 0 | - | 0 | - | -
CC(=O)N(/N=C1\Sc2ccccc2C1=O)c1ccccc1C | 0 | 0 | 0 | 11.2µM | 0 | 0
COc1ccccc1NC(=O)CN1C(=O)CC(c2ccc(C)c(C)c2)=Nc2ccccc21 | ? | 0 | - | 0 | - | -
C#CCN1C(=O)C(O)(CC(=O)c2cccc(OC)c2)c2ccccc21 (centres undefined) | 0 | 0 | 0 | 0 | 0 | 1.6µM
CCCCSCCCNC(=O)C1CCC(CNS(=O)(=O)c2ccccc2)CC1 (centres undefined) | 0 | 0 | - | 0 | - | -
O=C(Cc1ccccc1Cl)Nc1nc2ccccc2[nH]1 | 0 | 0 | 0 | 0 | - | 25µM
O=C(/C=C(\O)c1ccccc1)c1ccccc1O | 0 | 0 | - | ? | 20µM | 0
Oc1c(/C=N/c2ccccn2)sc2ccccc12 | ? | 2.8µM[fluorescent] | ? | 5.6µM | - | -
COC(=O)Cn1c(O)c(N=NC(=O)c2ccc3c(c2)OCO3)c2ccccc21 | 0 | 0 | 0 | ? | - | 1.8µM
SMILES | Tau fibril FP | Tau fluor cs | NPSR antagonist | Tau fibril ThT | HPGD inh | ALDH1A1 inh
O=c1cnc2cnc(Oc3cccc(Cl)c3)nc2n1Cc1ccc(F)cc1 | - | - | - | - | 0 | 0
Cc1ccc(C(=O)Nc2ccccc2)cc1S(=O)(=O)Nc1ccc(Br)cc1 | 15.8µM | ? | - | 0 | - | -
Cc1ccc(S(=O)(=O)NN2C(=O)/C(=C/c3cccn3C)SC2=S)cc1 | 0 | 0 | 0 | 10µM | 0 | 0
CCOC(=O)c1ccc(NC(=O)CC2Nc3cccc4cccc(c34)NC2=O)cc1 (centres undefined) | ? | 8.91µM[quencher] | - | 12.6µM | - | -
COc1ccc2cc(C(=O)OC(C)C)sc(=O)c2c1OC | 0 | 0 | 0 | 0 | ? | 5µM
Cc1nn(CC(=O)Nc2ccccn2)c(C)c1[N+](=O)[O-] | 0 | 0 | 0 | 0 | 0 | 0
COc1ccc(-c2ccc(SCC(=O)c3ccccc3)nn2)cc1OC | 0 | 0 | 0 | ? | - | 25µM
COc1ccc(/C=C2\CN(Cc3ccccc3)C/C(=C\c3ccc(OC)cc3OC)C2=O)c(OC)c1 | 0 | 0 | ? | ? | 0 | 18µM
COc1ccc(CCn2c(N)c(C(=O)NCc3ccco3)c3nc4ccccc4nc32)cc1OC | 32µM | ? | 0 | 18µM | ? | ?
CCCCC(=O)NC(c1cccs1)c1cc(Cl)c2cccnc2c1O (centres undefined) | 0 | 0 | 0 | 0 | - | 7.08µM
CC(O)CNc1nc2sc3c(c2c(=O)n1CCc1ccccc1)CCCCC3 (centres undefined) | 0 | 10µM[quencher] | 0 | ? | 0 | ?
Cc1ccc(C(=O)NC(O)C(Cl)Cl)cc1 (centres undefined) | 0 | 0 | 0 | 0 | 25µM | 0
Cc1cc(/C=C2\SC(N)=NC2=O)c(C)n1-c1ccccc1 | 0 | 0 | 0 | ? | 0 | ?
CC12CN3CC(C)(CN(C1)C31C(=O)N(Cc3ccccc3)c3ccccc31)C2=O (centres undefined) | 0 | 0 | 0 | 0 | 0 | 7.9µM
O=C1Nc2ccc(Br)cc2C1(O)Cc1ccccn1 (centres undefined) | 0 | 0 | 0 | 0 | 0 | 0
CN(C)c1ccc(C=Nc2cnn(C)c2C(N)=O)cc1 | 0 | 0 | 0 | ? | 0 | 3.55µM
Cc1cc(NC(=O)c2ccc3c(c2)C(=O)N(Cc2ccccc2)C3=O)no1 | 0 | 0 | 0 | 0 | - | 0
O=C(CSC1CN(C(c2ccccc2)c2ccccc2)C1)N/N=C/c1ccccc1 | 0 | ? | 0[7.67 µM] | 0 | - | -
CCc1ccc(/C=C(/C#N)C(N)=S)s1 | 0 | ? | 0 | ? | - | ?
O=C(c1ccc2c(=O)n(C3CCCC3)c(=S)[nH]c2c1)N1CCCCCC1 | ? | 0 | 0 | 0 | - | ?
Cc1cc(NC(=O)CSc2nnc(CNc3ccc(F)cc3)n2C2CCCCC2)no1 | 0 | 0 | 0 | 0 | 0 | 0
CCCNC(=O)c1ccc2c(=O)n(Cc3ccco3)c(=S)[nH]c2c1 | 0 | 0 | 0 | ? | - | 7.1µM
COc1ccccc1NC(CC(=O)c1ccccc1)C(=O)OCC(=O)c1ccc(C)cc1 (centres undefined) | ? | 0 | 0 | 0 | 0 | 10µM
CN(C)c1ccc(CN(C(=O)COc2ccc(F)cc2)C2CCS(=O)(=O)C2)cc1 (centres undefined) | 0 | 0 | 0 | 0 | 0 | ?
CC(=O)C=NCC(=O)O | - | - | - | - | 0 | 0[13.5 µM]
SMILES | Tau fibril FP | Tau fluor cs | NPSR antagonist | Tau fibril ThT | HPGD inh | ALDH1A1 inh
CC(C)NC(=O)C1CC(=O)N(c2ccc(F)c(Cl)c2)C1 (centres undefined) | 0 | 0 | 0 | 0 | 0 | 0
CC(C)NC(=O)c1ccc2c(=O)n(Cc3ccco3)c(=S)[nH]c2c1 | 0 | 0 | 0 | 0 | 0 | 8.9µM
COc1cc(NCC[C@@H]2CCCCN2)c2ncccc2c1 | - | - | - | - | 0 | 0[13.5 µM]
O=C(Nc1ccc(Br)cn1)c1cccc2c1-c1ccccc1C2=O | 0 | 0 | 0 | ? | - | 0
COc1cccc(/C=C(\CC(=O)O)c2nc3ccccc3s2)c1 | 0 | 0 | 0 | 0 | - | 0
O=C1CCC(=O)N1c1ccc(CSc2nnnn2C2CCCCC2)cc1 | 0 | 0 | 0 | 0 | 0 | ?
